Screening data as filed in PubChem.
The list is not random: actives were taken first. Their share in the collection is about 3.7%.
p53 reactivator = qHTS assay for re-activators of p53 using a Luc reporter. 0.063% of 320,000 active. Potency, µM (titrated, usually from 92.2 µM), for inactives: top-dose activity change, positive = activation, hits mostly activators. H1299 p53-A138V BP100-luciferase reporter, luminescence, 24 h; further: potency means the concentration at half of the fitted maximal effect; % of control where 0% means no effect; nearly all actives have a fitted effect of over 45% in size
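H1299 (p53-null), stable ts p53-A138V + BP100-Luc; 1000 cells/well, Opti-MEM/10% FBS; cpd 4 pt, 1:5; 24 h, 37 deg C, 5% CO2; detection reagent 10 min RT; luminescence.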
Nrf2 inh = Nrf2 qHTS screen for inhibitors; A549 ARE-Fluc reporter, luciferase luminescence, 18-24 h; Potency, µM (highest dose often 46 µM), for inactives: top-dose activity change, negative = inhibition, actives largely listed as inhibitors; 2.1% of 360,000 active; further: potency means the concentration at half of the fitted maximal effect; on the % scale 0 is the no-effect control and ±100 the full control effect; nearly all actives have a fitted effect of over 60% in size
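Cells were seeded and rested 2 h, then exposed to compounds for 18-24 h. CellTiter-Fluor was read first as a viability measure. BugLite was added 15 min before the final luminescent read of ARE-luciferase activity in A549 cells.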
Nrf2 activator = qHTS of Nrf2 Activators; AREc32 ARE-luciferase reporter (MCF7-derived line), luminescence, 24 h; Potency, µM (top dose mostly 46.1 µM), without a hit: at the highest dose activation, hits mostly activators; 0.31% of 410,000 active; AID 624171, 2012; further: potency means the concentration at half of the fitted maximal effect; % of control where 0% means no effect; nearly all actives have a fitted effect of over 65% in size
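For detection, Steady-Glo was added and plates sat 30 min at RT; before that, AREc32_Fluc cells grown overnight in OPTI-MEM/5% FBS had been treated with 23 nL compound for 24 hr at 37 deg C.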
A549 tox = Nrf2 qHTS screen for inhibitors: counterscreen for cytotoxicity; A549 ARE-Fluc cells, CellTiter-Fluor viability, 18-24 h; Potency, µM (highest dose often 46 µM), for inactives: at the top dose activity change, negative = cytotoxicity, usual class: inhibitors; 0.16% of 390,000 active; further: potency means the concentration at half of the fitted maximal effect; on the % scale 0 is the no-effect control and ±100 the full control effect
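A549 ARE_Fluc cells in 5% FBS OPTI-MEM were exposed to compounds in concentration-response for 18-24 h at 37 deg C. Viability was read by CellTiter-Fluor fluorescence (Ex 405/Em 525) after 30 min, before the luciferase read.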
ClpP mod = qHTS Assay for Activators of ClpP | 1.9% of 340,000 active | ATP-dependent Clp protease proteolytic subunit (Bacillus subtilis (strain 168)), P80244 | purified B. subtilis ClpP, FRET peptide cleavage, 20 min | Potency, µM (highest dose often 57.5 µM), for the others: at the top dose activity change, negative = active; active means well fitted falling curve with a large enough effect; inconclusive means small, poorly fitted or top-dose-only effect; inactive means no such curve, though single readings can be large or run the other way; further: potency means the concentration at half of the fitted maximal effect; the source files actives as falling curves though it sought activators and does not explain the sign; nearly all actives have a fitted effect of over 65% in size
Target sequence (P80244 whole entry, looked up): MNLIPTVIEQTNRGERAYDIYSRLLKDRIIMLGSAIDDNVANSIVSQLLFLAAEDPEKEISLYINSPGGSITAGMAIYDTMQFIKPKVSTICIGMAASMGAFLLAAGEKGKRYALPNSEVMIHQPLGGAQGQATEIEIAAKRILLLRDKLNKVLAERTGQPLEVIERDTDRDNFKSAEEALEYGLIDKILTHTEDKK
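Buffer: 100 mM Tris/HCl pH8, 100 mM KCl, 0.05% low protease BSA, 2.5% glycerol, 0.01% Tween-20. ClpP 10 microg/mL final; 20 min RT; delta FRET normalized to ADEP and DMSO controls.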
miR-21 reporter = qHTS Assay for Modulators of miRNAs and/orActivators of miR-21; Potency, µM (doses to about 38.3 µM), for the others: at the highest dose activity change, positive = activation, actives largely listed as activators; HeLa miR-21 FLuc reporter, luciferase, 48 h; 340,000 tested, under 10 active;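 further: % of control where 0% means no effect; miR-21 action dims this reporter so a rising signal means less miR-21 action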
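HeLa cells endogenously expressing miR-21, stably carrying CMV-driven firefly luciferase with a downstream miR-21 binding site, 2000 cells/well. Titrations up to approximately 40 uM, 48 hours; luciferase luminescence read.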
* hit, by the source's call; ? = inconclusive; · = no result given. Unless noted, the call rests on the fitted dose curve; in most records, active means well fitted curve in the direction sought with a large enough effect; inconclusive means small, poorly fitted or top-dose-only effect, or another doubt; inactive means no such curve, though single readings can be large; an effect the other way counts as inactive or inconclusive.

SMILES | p53 reactivator | Nrf2 inh | Nrf2 activator | A549 tox | ClpP mod | miR-21 reporter
CCOC(=O)c1c(C)[nH]c(CCC(=O)NCc2ccc(CC)cc2)c1C | · | · | 4.1% | -0.8% | -1.5% | 8.4%
O=C(NC(=S)N(CCCCO)C1CCCCC1)c1sc2ccccc2c1Cl | 3.2% | 11.6µM* | 19.3% | ? | -5.7% | -16.4%
O=C(Nc1ccc2snnc2c1)Nc1cccc2ccccc12 | 28.6% | 16.4µM* | 0.8% | -24.4% | -5.3% | ?
CCN(CC)CCCN(Cc1cc2cc3c(cc2[nH]c1=O)OCCO3)C(=O)Nc1ccc(F)cc1 | 19.1% | 0.8% | 2.9% | 0.8% | 28.2µM* | -21.3%
NC(COCc1ccccc1)c1csc(Nc2ccc(S(N)(=O)=O)cc2)n1 (stereo not given) | · | · | -0.1% | · | -7.4% | ·
O=C(NC1CC(=O)N(c2cccc(F)c2)C1)C(c1ccccc1)c1ccccc1 (stereo not given) | · | · | -0.8% | -3.4% | 0.6% | 5.3%
FC(F)(F)c1ccc(N2CCOCC2)c(Nc2nc3ccccc3n3cnnc23)c1 | 1.7% | 20.6µM* | 6.6% | 16.4µM* | -21.8% | 1.3%
Cc1nn(Cc2ccc(Cl)cc2Cl)c(C)c1NC(=O)c1ccc(COc2cc(Cl)ccc2Cl)o1 | -2.9% | 11.6µM* | -0.4% | -22.6% | -0.4% | 12.4%
Cc1cc(C)c2sc(N(Cc3cccnc3)C(=O)CCS(=O)(=O)c3ccccc3)nc2c1 | · | · | 7.1% | -4.4% | 0.2% | 2.2%
CCCNC(=O)c1c(N)n(-c2ccc3c(c2)OCO3)c2nc3ccccc3nc12 | 0.2% | 0.5% | -0.3% | -10.4% | -12.1% | -5.4%
Cc1ccc(NC(=O)c2cc3c(s2)CCCC3)cc1S(=O)(=O)Nc1ccccc1Cl | ? | 7.31µM* | 3.0% | -19.6% | 25.1µM* | 17.2%
Cc1cccc(NC(=O)c2cc3c(=O)n(Cc4ccco4)ccc3nc2C)c1 | · | 18.7% | 21.6% | 7.2% | -8.8% | 9.4%
CC(C)CCN(C(=O)c1csnn1)C(C(=O)NC1CCCC1)c1ccc(F)cc1 (stereo not given) | 1.2% | 23.1µM* | 3.7% | 18.4µM* | 0.6% | 5.3%
COc1ccc(C(C(=O)NCc2ccccc2)N(C(=O)Cn2nnc3ccccc32)c2ccc(F)cc2)cc1 (stereo not given) | · | -10.9% | -0.7% | -13.9% | -1.0% | -6.0%
COc1ccc(NC(=O)c2cc3c(-c4ccccc4F)nn(C)c3s2)c(OC)c1 | · | ? | -0.5% | 1.3% | ? | -1.1%
CC(C)c1ccc(NC(=O)CSc2n[nH]c(=O)n2Cc2ccco2)cc1 | -3.1% | 10.3µM* | 5.4% | -4.1% | 0.5% | 16.3%
Cc1ccc(C(C)(C)C)cc1S(=O)(=O)N1CC(=O)Nc2ccccc21 | -1.6% | 25.9µM* | 2.3% | ? | · | 7.3%
NNC(=O)CN1CCN(c2ncc(C(F)(F)F)cc2Cl)CC1 | -0.2% | -28.6% | 0.4% | -0.9% | · | 12.2%
O=C(Nc1nc2ccsc2c(=O)s1)c1ccc(F)cc1Cl | 20.2% | ? | 6.0% | 2.5% | · | -52.0%
COc1ccc(C(=O)N(Cc2cccs2)Cc2cccs2)c(O)c1 | · | 24.2% | · | 2.1% | · | ·
Cc1c(C(C)C)c(=O)n(-c2ccc(S(=O)(=O)NC3CCCCC3)cc2)n1C | -3.6% | 14.6µM* | 2.8% | 0.6% | · | 21.0%
CCCC(=O)N1CCN(c2ccc(NC(=O)c3cc4ccccc4o3)cc2Cl)CC1 | -47.0% | 13µM* | -3.9% | ? | -12.4% | ?
CCOCCOC(=O)c1[nH]c2c(c1C)C(=O)CC(c1cc(OC)c(OC)c(OC)c1)C2 (stereo not given) | 7.8% | 23.1µM* | 0.9% | -7.8% | · | 28.1%
COCCNC(=O)c1cc(-c2ccc3c(c2)OCO3)on1 | 20µM* | ? | 0.0% | 6.5% | -11.1% | -44.0%
CCc1ccc(N=c2c([N+](=O)[O-])nn(-c3ccccc3)n2O)cc1 | 39.8µM* | -14.3% | 15.7% | -17.8% | 0.4% | -2.4%
COc1cc(C(=O)Nc2nc(-c3ccc(F)cc3)cs2)ccc1OCC(=O)N1CCOCC1 | 0.4% | 20.6µM* | -2.4% | -13.1% | -19.4% | 29.2%
